Reference: the supplement of paper PMC6555819

Legend:
Assay in all cases: PBM binding z-score (relative to random genomic background probes); higher = stronger binding; sequences stand for … in GC…GCGATTGACAGCGTAGAATGAAGG
[1] = tested on: PPARg:RXRa DBDmut IVT, anti-RXR (DBD mutation: RXRa K156A/R161A, NR concentration 270 nM, RXRa partner concentration 90 nM)
Method in brief: (§1)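 Binding z-scores take random background probes as their reference. They come from custom Agilent 4×180K protein-binding microarrays incubated 1 h with ligand-free nuclear receptor dimers, with antibodies against each partner (one per run) detecting binding. Scanned fluorescence was regression-normalized.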

[2] = tested on: PPARg:RXRa IVT, anti-PPARg (NR concentration 270 nM, RXRa partner concentration 90 nM)
Method in brief: as §1

[3] = tested on: PPARg DBDmut IVT, anti-PPARg (DBD mutation: PPARg1 K132A/R137A, NR concentration 270 nM)
Method in brief: as §1

[4] = tested on: PPARg homodimer (NR concentration 180 nM)
Method in brief: as §1

[5] = tested on: PXR:RXRa (NR concentration 270 nM, RXRa partner concentration 90 nM)
Method in brief: as §1

[6] = tested on: PXR homodimer (NR concentration 270 nM)
Method in brief: as §1

[7] = tested on: RARa:RXR (NR concentration 270 nM, RXRa partner concentration 90 nM)
Method in brief: as §1

[8] = tested on: RARa homodimer (NR concentration 270 nM)
Method in brief: as §1

[9] = tested on: RARb:RXRa (NR concentration 270 nM, RXRa partner concentration 90 nM)
Method in brief: as §1

[10] = tested on: RARb homodimer (NR concentration 270 nM)
Method in brief: as §1

[11] = tested on: RARg:RXRa (NR concentration 270 nM, RXRa partner concentration 90 nM)
Method in brief: as §1

[12] = tested on: RARg homodimer (NR concentration 270 nM)
Method in brief: as §1

[13] = tested on: RXRa DBDmut IVT, anti-RXR (DBD mutation: RXRa K156A/R161A, NR concentration 90 nM)
Method in brief: as §1

[14] = tested on: RXRa homodimer (NR concentration 180 nM)
Method in brief: as §1

[15] = tested on: THRa:RXRa (NR concentration 90 nM, RXRa partner concentration 90 nM)
Method in brief: as §1

[16] = tested on: THRa homodimer (NR concentration 90 nM)
Method in brief: as §1

[17] = tested on: VDR homodimer (NR concentration 270 nM)
Method in brief: as §1

Sequence	PBM binding z-score [1]	PBM binding z-score [2]	PBM binding z-score [3]	PBM binding z-score [4]	PBM binding z-score [5]	PBM binding z-score [6]	PBM binding z-score [7]	PBM binding z-score [8]	PBM binding z-score [9]	PBM binding z-score [10]	PBM binding z-score [11]	PBM binding z-score [12]	PBM binding z-score [13]	PBM binding z-score [14]	PBM binding z-score [15]	PBM binding z-score [16]	PBM binding z-score [17]
ATATGTAGGTTAGGCTCATTCAGAAAGTAGGGAA	6.49	5.75	1.4	0.501	-0.124	0.16	-0.184	0.657	0.339	0.0368	0.252	0.612	0.0964	0.205	0.086	-0.237	-0.178
CGAACTAGGTCACCAGGACAGTGTAGAGGTTGGA	8.42	8.73	1.75	2.71	1.58	-0.179	2.54	0.514	4.1	3.53	4.35	5.47	1.65	3.25	3.47	2.14	0.343
ATATGTAGGTTAAGGTCATTCAGAAAGTAGGGAA	7.09	7.46	2.29	3.37	4.99	3.21	4.73	2.27	4.35	4.18	4.81	4.96	2.75	4.96	4.41	4.8	4.05
CGAACTAGGTCACCCGGACAGTGAAGAGGTTGGA	8.23	8.41	0.442	2.42	1.55	0.0197	2.64	0.174	4.22	3.23	4.48	5.44	1.27	2.93	2.98	1.47	1.13
CGAACTAGGTCACCAGGACAGTCAAGAGGTTGGA	8.33	8.73	2.35	2.43	1.51	0.0182	2.72	0.536	4.28	3.44	4.37	5.18	1.24	3.33	3.46	1.89	0.612
CGAACTAGGTCACAAGGACAGTGAAGAGGTTGGA	8.39	9.03	1.5	3.52	1.25	0.516	2.14	0.713	4.09	3.36	4.24	4.8	1.32	3.1	3.33	1.7	0.816
CGAACTACGTCAAAGGACAGTGAAAGGCGACGTA	-0.332	-0.152	-0.567	-0.204	-0.445	-0.202	-0.353	-0.431	1.14	0.995	0.411	0.951	-0.164	0.202	0.0886	-0.314	-0.351
CGAACTAGGTCAAAGCACAGTGAAAGGCGACGTA	7.81	8.43	5.29	3.43	1.01	-0.325	1.71	0.149	3.8	2.34	3.89	4.07	1.58	2.66	2.37	0.0185	0.261
CGAACTAGGTCAAAGGGCAGTGAAAGGCGACGTA	8.19	8.52	0.155	2.2	2.96	-0.191	4.78	-0.269	4.31	3.46	5.34	4.91	1.65	5.31	3.11	0.218	0.354
ATATGTAGGTTAGGTTCATTCAGAAAGTAGGGAA	6.23	5.61	2.4	1.77	2.89	2.26	2.24	1.68	1.5	1.29	1.47	1.35	3.43	2.17	1.8	0.787	5.47
CGAACTAGGTCAAAGGACAGTGTAAGGCGACGTA	7.92	7.95	-0.12	0.849	1.19	-0.0737	2.22	0.371	3.91	3.11	4.01	4.55	1.32	3.01	2.9	0.826	0.391
CGAACTGGGTCACCAGGACAGTGAAGAGGTTGGA	7.66	8.73	1.6	1.47	1.55	-0.358	2.52	-0.049	3.73	2.84	4.16	4.22	0.542	3.41	2.91	0.811	0.0235
CGAACTAGGTCACCTGGACAGTGAAGAGGTTGGA	8.17	8.6	-0.299	1.42	1.46	0.15	2.53	-0.115	4.05	3.36	4.43	5.32	1.49	3.36	3.1	1.2	0.466
CGAACTGGGTCAAAGGACAGTGAAAGGCGACGTA	7.3	7.89	-0.0176	0.919	1.21	-0.282	2.12	-0.262	3.44	2.58	3.7	3.67	0.996	3.11	1.95	0.161	0.185
CGAACTAGGTCAAAGGCCAGTGAAAGGCGACGTA	7.82	8.38	0.408	1.42	1.79	-0.54	3.18	-0.426	3.87	3.16	4.37	4.81	1.49	3.62	2.42	0.00822	-0.206
CGAACTAGGTCAAAGGACAATGAAAGGCGACGTA	7.79	8.35	0.575	1.69	1.5	0.00867	2.52	0.325	3.85	3.04	4.01	4.77	1.13	3.35	2.67	0.783	0.585
